# Bioassay records from PubChem.
# aSyn 5UTR act: Activators via SNCA 5'UTR binding, MLPCN; activity score, % (tested at 7.5 µM), hits read low; alpha-synuclein 5'UTR reporter, activators screen; hit rate 7.1% among 300,000; in the data active = activity score below about -60%
# Starred values were filed as active, the others as inactive. Not all results are given here.
SMILES,aSyn 5UTR act
CC(=O)Oc1cc(OC(C)=O)c2c(=O)c(-c3ccc4c(c3)OCCCO4)c(C)oc2c1,-88*
O=[N+]([O-])c1ccc(N/N=C/c2cn(-c3ccccc3)nc2-c2ccccc2)cc1,-71*
CC(O)/C=C/c1ccc2ccccc2n1 (stereo not drawn),-154*
CC1CCCCC12NC(=O)N(CC(=O)NC(=O)Nc1ccc3c(c1)OCCO3)C2=O (stereo not drawn),-169*
CN(C)c1ccc(N=Nc2ccccc2C(=O)OCC(=O)N(C)c2ccccc2)cc1,-83*
CCOC(=O)c1ccc(NC(=O)c2cnccn2)cc1,-67*
CCCCSc1ncc(C(=O)OCC)c(N)n1,-140*
CCN(CC)S(=O)(=O)c1cc(NC(=O)c2ccc(Br)s2)ccc1C,-95*
O=C(Nc1ccc(Cl)c(Cl)c1)Nc1ccc(N2CCCC2)c(S(=O)(=O)Nc2ccccc2Cl)c1,95
Cc1ccc(C(=O)CSc2ncnc3ccccc23)o1,-121*
CN(C)/C=N/c1cnc(C(=O)c2ccc(Cl)cc2)n1C,-202*
N/C(=N\OC(=O)c1ccoc1)c1ccc(Br)cc1,-111*
Cc1cc(C(=O)CN2C(=O)NC3(CCCCC3)C2=O)c(C)n1C,-69*
O=C(O)COn1c(-c2ccccc2)nc2ccc([N+](=O)[O-])cc21,-165*
CCCOc1ccc(NC(=O)C2CC(=O)N/C(=N/N=C(C)/C=C/c3ccc(N(C)C)cc3)S2)cc1 (stereo not drawn),-79*
COc1ccc(-c2cn3cccc(C)c3n2)cc1F,-149*
COc1cc(/C=C2/C(=N)N3OC(C)=CC3=NC2=O)ccc1OCCOc1ccc(C)cc1,-75*
Cc1csc(NC(=O)c2cccn2C)n1,-128*
Cn1cc(/C=C2/SC(=O)N(c3ccccc3)C2=O)c2ccccc21,-221*
Cc1ccc2oc(Nc3nc(C)c(C)c(C)n3)nc2c1,-99*
CCCSc1nnc(NC(=O)c2ccco2)s1,-81*
CCOC(=O)c1sc(Nc2ccccc2Cl)nc1C,-184*
Cn1ccs/c1=N\C(=O)Nc1cccc(C(F)(F)F)c1,-109*
O=C(Nc1nccs1)c1ccc(COc2ccccc2)o1,-113*
CC1=CC(=C2C(=O)c3ccccc3C2=O)C=C(C)O1,-129*
SMILES,aSyn 5UTR act
Cc1ccc(NC(=S)NCCC2=CCCCC2)cc1,-137*
O=C(NCC1CCCO1)c1cc2ccccc2cc1O (stereo not drawn),-125*
CC1CC(=O)c2cnc(Nc3ccccc3)nc2C1 (stereo not drawn),-134*
CCC(=O)n1nc(-c2ccc(Cl)cc2)nc1SC,-104*
O=C(NC1CCCCC1)C(=S)NC1CCCCC1,-106*
O=C(Nc1ccc2ncccc2c1)Nc1ccc2ncccc2c1,-179*
CCN1CCN(CCCNC(=O)c2ccc(/C=C3/Oc4ccccc4N(Cc4cccc(C)c4)C3=O)cc2)CC1,101
O=C(CCc1ccccc1)Nc1ccc(NC(=O)c2ccco2)nc1,-71*
CC(C)(C)c1ccc(C(=O)Nc2ccc(CN3CCS(=O)(=O)CC3)cc2)cc1,-68*
COc1cc(/C=N/N(C)c2ccccc2)ccc1O,-156*
CSc1cccc(NC(=O)c2ccco2)c1,-75*
COC(=O)c1ccn(Cc2ccccc2Cl)n1,-106*
Cc1nc(COC(=O)c2c(C)nn(-c3ccccc3)c2C)cs1,-104*
Cc1cc([N+](=O)[O-])ccc1NC(=O)c1cccc(NC(=O)C(C)C)c1,-99*
Cc1ccc2cc(CCNC(=O)c3ccco3)c(=O)[nH]c2c1,-143*
Cc1cccc2cc(C#N)c(SCc3nnc(-c4ccccc4[N+](=O)[O-])o3)nc12,-87*
O=C(/C(=C(\[O-])c1ccccc1)[n+]1ccc2ccccc2c1)c1ccccc1,-72*
c1ccc(Nc2scc(-c3ccccc3)[n+]2Cc2ccco2)cc1,-222*
N#Cc1c(N)nc2c(c1N)CC(COc1ccccc1)O2 (stereo not drawn),-130*
CSc1nsc(SCC(=O)Nc2ccccc2F)n1,-63*
CC1CCc2nc(NC(=O)Cc3cccs3)sc2C1 (stereo not drawn),-160*
Cc1nc2ccc(NC(=O)C3COc4ccccc4O3)cc2s1 (stereo not drawn),-141*
O=C(NC(=S)NCc1nc2ccccc2[nH]1)c1ccc(F)cc1,-119*
O=C1Nc2ccccc2/C1=N/c1sc2c(c1C(=O)NCCc1ccccc1)CCCC2,-87*
COC(=O)CNC(=O)C1(C)C=CCN1C(=O)c1ccccc1 (stereo not drawn),-74*
SMILES,aSyn 5UTR act
O=C(Nc1csc([N+](=O)[O-])c1)Nc1ccccc1Cl,-89*
O=C(Nc1cc2c(cc1Cl)OCCCO2)c1ccc(F)cc1,-90*
COc1ccc2c(c1)CC/C2=N\OC(=O)c1ccccc1C,-136*
Cc1ccc(NC(=O)c2oc3ccccc3c2NC(=O)C2CCCO2)cc1C (stereo not drawn),-169*
Cc1noc(C)c1C(=O)OCC(=O)c1cc(C)n(Cc2ccccc2Cl)c1C,-98*
Cc1cccc(N=C/C(C(=O)C(F)(F)F)=C(\O)c2ccco2)c1,-167*
c1ccc(CSc2nnc(-c3ccco3)n2Cc2ccco2)cc1,-107*
NC(=O)c1cc(Br)cc(C2CCCCC2)c1O,87
CN(C)CCN(C(=O)c1cc(Cl)sc1Cl)c1nc2ccc(F)cc2s1,-94*
CC(/C=N/NC(=O)c1cc(-c2ccc(Cl)cc2)nc2ccccc12)=C\c1ccco1,85
Cc1cccc(/C=C/C(=O)c2ccc(NC3=NCCCS3)cc2)c1,-220*
Cc1ccc(C(=O)Nc2sc3c(c2C#N)CCCCC3)cc1C,-191*
Cc1cc(C(=O)Nc2sc(C)c(-c3ccc(F)cc3)c2C(N)=O)no1,-200*
CCOc1ccc(OCC(=O)NCCS(=O)(=O)N2CCN(c3ccc(F)cc3)CC2)cc1,-72*
O=C(O)COc1cccc2ccccc12,-65*
O=C(Nc1ccccc1F)c1ccc(Cn2cc(Cl)cn2)cc1,-84*
CC(=O)Nc1cccc(-c2csc(Nc3ccc(C)cn3)n2)c1,-66*
Cc1ccc(-n2nc3ccc(NC(=O)c4ccco4)cc3n2)cc1,-83*
Nc1ccc(Cc2nc3c(ccc4ccccc43)[nH]2)cc1,-171*
CCNc1nnc(-c2ccc(C)cc2)o1,-80*
COc1ccc(NC(=O)c2cccnn2)cc1,-97*
CCOc1ccc(C2C=C(c3ccccc3)Nc3nnnn32)cc1 (stereo not drawn),-152*
CCc1nc2oc3ccccc3c(=O)c2c(=O)n1-c1ccc(C)cc1,-139*
O=c1cccc2c1c1cc[nH]c3ccc(=O)n2c31,79
Fc1ccc2nc(Nc3nc4c(F)cccc4s3)sc2c1,-235*
SMILES,aSyn 5UTR act
COc1cccc(Oc2nnnn2-c2ccccc2)c1,-180*
CC(C)(C)N1C(=O)c2ccc(C(=O)Nc3ccc(O)cc3)cc2C1=O,-87*
Cc1sc(NC(=O)Nc2ccccc2)c(C(N)=O)c1C,-161*
COc1nc(-c2ccccc2)ccc1-c1noc(-c2ccco2)n1,-168*
Cc1cc(Nc2nc3ccccc3nc2Cl)n(-c2ccccc2)n1,-88*
Cc1cccc2c(C(=O)N3CCN(c4ccccc4)CC3)cc(-c3ccncc3)nc12,94
CCOC(=O)C1CCN(C(=O)C2CCN(c3ncnc4c3nc3n4CCCCC3)CC2)CC1,-108*
CCC[C@H](CN[C@@H](CNC)[C@H](C)CC)NCCc1cc(C(F)(F)F)cc(C(F)(F)F)c1,124
COc1cccc(C(=O)Nc2ccc3nc4n(c(=O)c3c2)CCCC4)c1,-76*
Cc1cc(C(=O)Nc2ccncc2)ccc1[N+](=O)[O-],-65*
Cc1cc(NC(=O)c2ccccc2)sc1C,-142*
COC(=O)c1cccc(NC(=O)Nc2ccc(Cl)c(Cl)c2)c1,-134*
Cc1nn(-c2ccccc2)c(C)c1CCC(=O)O,-107*
Clc1ccc(/C(Cc2nc3ccccc3[nH]2)=N\Nc2ccccc2)cc1,-115*
COc1ccc(Br)c(C(=O)Nc2nc3ccccc3[nH]2)c1,-87*
Cc1ccc(-n2nc(-c3ccc(N)cc3)cc2N)cc1,-132*
C=CCn1c(=N)n(CC(=O)c2cccc([N+](=O)[O-])c2)c2ccccc21,-77*
CSc1nnc2c(n1)[nH]c1c(C)cccc12,-107*
O=C(Nc1ccc(Cl)cc1)Nc1ccc(Br)cn1,-103*
CN(C(=O)c1ccc(-c2ccccc2)cc1)C1CCCCC1,-127*
